AC50 and outcome data for four molecules are collected here from PubChem BioAssay AID2284354 (EPA ToxCast).

Results filed as inconclusive are left out. Activity calls are given as the source filed them. The calls were made as follows: active = hit-call score of the fitted dose curve at least 0.9, where 1 is the maximum; inconclusive = response in the unintended direction; inactive = score below 0.9.

The target of the test is human Retinoid X Receptor beta (RXRb), RXRB (gene 6257) (UniProt P28702). Briefly: ATG_hRXRb_EcoTox2: Attagene TRANS-FACTORIAL EcoTox-2 HepG2 Assay for human Retinoid X Receptor beta (RXRb). The method, then: ATG_EcoTox2 is a cell-based, multiplexed assay created by modifying the existing Attagene TRANS-FACTORIAL system to include a panel of nuclear receptors from some or all the following species: human (Homo sapiens), african clawed frog (Xenopus laevis), rainbow trout (Oncorhynchus mykiss), japanese medaka (Oryzias latipes), and zebrafish (Danio rerio). The ECOTOX2-FACTORIAL format uses HepG2, a human liver cell line, with measurements taken at 24 hours after chemical dosing in a 24-well plate. ATG_hRXRb_EcoTox2 is one of 29 assay components calculated in the ATG_EcoTox2 assay. It is designed to make measurements of mRNA induction, a form of inducible reporter, as detected with fluorescence intensity signals by Reverse transcription polymerase chain reaction (RT-PCR) and Capillary electrophoresis technology.The assay endpoint ATG_hRXRb_EcoTox2 was analyzed in the positive analysis fitting direction relative to DMSO as the negative control and baseline of activity. Using a type of inducible reporter, measures of mRNA for gain-of-signal activity can be used to understand the reporter gene at the transcription factor-level as they relate to the gene RXRb. Furthermore, this assay endpoint can be referred to as a primary readout, because this assay has produced multiple assay endpoints where this one serves a reporter gene function. To generalize the intended target to other relatable targets, this assay endpoint is annotated to the nuclear receptor intended target family, where the subfamily is non-steroidal.
Chain of human Retinoid X Receptor beta (RXRb), RXRB (gene 6257) (P28702 whole entry, looked up): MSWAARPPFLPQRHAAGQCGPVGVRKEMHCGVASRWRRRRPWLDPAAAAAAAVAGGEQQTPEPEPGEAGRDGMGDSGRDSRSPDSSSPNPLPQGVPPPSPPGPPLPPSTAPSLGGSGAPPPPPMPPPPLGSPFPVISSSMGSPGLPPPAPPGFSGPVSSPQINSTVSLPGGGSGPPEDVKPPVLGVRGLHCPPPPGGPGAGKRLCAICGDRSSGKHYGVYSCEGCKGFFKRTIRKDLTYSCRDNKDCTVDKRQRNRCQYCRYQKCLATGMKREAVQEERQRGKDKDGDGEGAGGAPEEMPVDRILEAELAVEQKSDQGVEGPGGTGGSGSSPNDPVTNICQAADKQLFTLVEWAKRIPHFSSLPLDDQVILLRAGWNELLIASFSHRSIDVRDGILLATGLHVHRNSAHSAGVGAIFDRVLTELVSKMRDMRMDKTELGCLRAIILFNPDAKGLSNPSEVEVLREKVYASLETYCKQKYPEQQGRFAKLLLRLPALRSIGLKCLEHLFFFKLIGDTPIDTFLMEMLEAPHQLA
Human liver HepG2 cells are transiently transfected with multiple reporter transcription units (MRTUs) in 6-well plates using FuGene 6 reagent (Roche; 3 ml FuGene/1 mg DNA). The MRTU constructs are regulated by a cis-regulating element (promoter). Each RTU expresses a GAL4-UAS that regulates the transcription of a nearby target reporter gene sequence. A major difference between the CIS and TRANS system is that in CIS activities of endogenous TFs are measured, whereas the TRANS assay evaluates changes in activities of exogenous, chimeric NR-Gal4 proteins. […] At the end of 24 hour incubation, total RNA was isolated using TriZol reagent (Invitrogen). The isolated RNA is then reverse-transcribed using oligo(dT) primer and Mo-MLV reverse transcriptase (Invitrogen) with DNAse I (Ambion) treatment for 30 min. The one-tenth of the produced cDNA was amplified by PCR using Taq DNA polymerase (Invitrogen) and two reporter sequence-specific primers. […] The fragments were purified using Qiaquick PCR columns (Qiagen), analyzed on an ABI 3130xL genetic analyzer (Applied Biosystems) with peak positions identified by using a set of X-rhodamine (ROX)-labeled MapMarker1000 molecular weight standards (BioVentures). […]
As usually defined, the AC50 is the concentration at which the activity in the assay is half-maximal. Regarding `[Cl][Sn]([c]1ccccc1)([c]1ccccc1)[c]1ccccc1`, the AC50 was 0.041 µM (active).
Regarding `O=S(=O)(O)C(F)(F)C(F)(F)C(F)(F)C(F)(F)C(F)(F)C(F)(F)F`, the result was inactive.
On to `O=C(O)C(F)(F)C(F)(F)C(F)(F)C(F)(F)C(F)(F)C(F)(F)C(F)(F)F`, for which the AC50 is 29 µM (active).
Still for that read-out and setting: the figure for `CCCCOCN(C(=O)CCl)c1c(CC)cccc1CC` is 36.6 µM (active).
